Data: PubChem BioAssay (NCI)
Compounds without any hit were thinned out: in the full panel of roughly 83,000, 20% have a hit.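 Assay: single dose, 48 h. Readout: percent growth (0 = no net growth; negative = cell death). Active: <10.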 Unmarked numbers belong to inactive results. The source made the active and inactive calls.

Assays:
Experiment in all cases: NCI-60 one-dose screen, 48 h (100 = growth as untreated, 0 = no growth, -100 = all killed)
Conditions in all cases: 10 µM unless noted
[1] = system: HCT-15 colon
[2] = system: HT29 colon
[3] = system: SNB-75 CNS
[4] = system: SNB-19 CNS
[5] = system: U251 CNS
[6] = system: PC-3 prostate
[7] = system: SK-MEL-5 melanoma
[8] = system: UACC-62 melanoma
[9] = system: LOX IMVI melanoma
[10] = system: SK-MEL-28 melanoma
[11] = system: SK-MEL-2 melanoma
[12] = system: EKVX NSCLC
[13] = system: SN12C renal
[14] = system: UO-31 renal
[15] = system: TK-10 renal
[16] = system: ACHN renal
[17] = system: CAKI-1 renal
[18] = system: A498 renal
[19] = system: CCRF-CEM leukemia
[20] = system: MOLT-4 leukemia

SMILES	growth [1]	growth [2]	growth [3]	growth [4]	growth [5]	growth [6]	growth [7]	growth [8]	growth [9]	growth [10]	growth [11]	growth [12]	growth [13]	growth [14]	growth [15]	growth [16]	growth [17]	growth [18]	growth [19]	growth [20]
CCOC(=O)C1=C(CCl)N(C)C(=O)NC1c1ccc2c(c1)OCO2 (stereo not given)	34.4%	38.7%	28.8%	84.5%	68%	36.8%	81.9%	73.2%	40.9%	79%	58.8%	71.9%	58.6%	69.5%	45.2%	49.5%	36.7%	55.8%	12%	53.2%
CS(=O)(=O)Nc1cc(-c2ccc3ncnc(Nc4ccc5c(cnn5Cc5ccccc5F)c4)c3c2)cnc1Cl	79.4%	51%	-15.7% (active)	49.1%	46.3%	37.5%	26.3%	19.4%	25.9%	17.5%	15.3%	52.2%	23.3%	43.2%	30.6%	59%	27.3%	-14.1% (active)	31.1%	16.4%
O=C(Nc1cc(Cl)ccc1O)c1ccccc1Nc1ccnc(C(F)(F)F)c1	14.1%	38.2%	55.6%	16.2%	10.8%	7.3% (active)	-43.8% (active)	23.1%	18.8%	75%	31.8%	75.8%	3.5% (active)	1.11% (active)	74.5%	7.95% (active)	72.1%	53.7%	-2.43% (active)	-25% (active)
c1cc(OCCN2CCCCC2)ccc1CNc1ccc2nc(CCC3CCCCC3)[nH]c2c1	-13.9% (active)	8.7% (active)	68.1%	62%	-11.8% (active)	44.9%	-99.4% (active)	53.5%	-82% (active)	-86.6% (active)	-11.3% (active)	75.8%	64.4%	-30.4% (active)	80.1%	45.4%	-28.5% (active)	10.5%	5.76% (active)	7.66% (active)
Cn1cc(-c2csc(-c3cn(C)c4ccccc34)n2)c2cnccc21	-35.9% (active)	4.26% (active)	104%	52.2%	-48.7% (active)	54.8%	-76.2% (active)	61.4%	-87.5% (active)	-92.9% (active)	107%	16.8%	67.8%	-48.1% (active)	66.7%	-61.4% (active)	-6.15% (active)	85.2%	0.781% (active)	5.42% (active)
COc1ccc(-c2nc(SCC(=O)Nc3nc4ccc(C)cc4s3)[nH]c(=O)c2C#N)cc1OC	104%	107%	60.4%	101%	104%	93.2%	97.7%	94.4%	90.4%	108%	115%	97%	95.9%	61%	164%	96.3%	74.7%	102%	110%	99.4%
O=C(Nc1ccccc1O)c1ccc(CNc2ccnc(C(F)(F)F)c2)cc1	67.5%	75.8%	55.9%	68%	60.3%	57.7%	38.1%	32.8%	52.7%	69.9%	52.4%	52.7%	48.8%	29.2%	96.2%	43%	29.6%	66.4%	-8.29% (active)	9.24% (active)
CCC(C)(C)c1ccc(Nc2ccc(Nc3ccc(C(C)(C)CC)cc3)cc2)cc1	91.2%	67%	93%	95.9%	90.7%	65.8%	99.2%	83.2%	89.9%	105%	95.9%	98.6%	96.7%	62.5%	103%	97%	71%	121%	87.9%	76%
CCSc1ccnc(N)n1	102%	113%	95.2%	103%	105%	96%	107%	99%	99.9%	114%	106%	104%	106%	97.7%	101%	96.8%	82.1%	98.1%	97.3%	124%
Cn1cc(-c2csc(-c3cn(CCCN4CCOCC4)c4ccc(F)cc34)n2)c2cccnc21	27.1%	1.97% (active)	87.1%	77.1%	51.1%	29.6%	25.1%	72.2%	26.6%	77.5%	86.3%	63%	78.5%	50.2%	75.1%	63.8%	79%	36.1%	36.4%	32.1%
COC(=O)/C(CCC=C(C)C)=C1\[C@@H](OC(C)=O)C[C@@]2(C)[C@H]1C/C(=N/O)[C@H]1[C@@]3(C)CC/C(=N\O)[C@@H](C)[C@@H]3CC[C@@]12C	88.4%	107%	86.9%	88.9%	91.5%	70.9%	98.9%	93.7%	78.1%	111%	96.7%	100%	95.1%	77.5%	119%	102%	76.1%	111%	87.3%	72.1%
COc1ccc2c(c1)CC[C@@H]1[C@@H]2CC[C@]2(C)C3C(=CC(COC(C)=O)C4C(=O)N(c5ccc(Cl)cc5)C(=O)C43)C[C@@H]12 (stereo not given in full)	94.3%	90%	90.5%	110%	102%	82%	93.4%	83.2%	94%	106%	108%	108%	101%	79.1%	120%	95.8%	108%	108%	75.5%	63.9%
COc1ccc(C2CC(n3ccnc3)c3cc(OC)c(OC)c(OC)c32)cc1O (stereo not given)	59.9%	102%	90.2%	93.7%	80.4%	60.7%	53.1%	65.5%	86.4%	78.3%	89.6%	101%	104%	79.9%	101%	86.4%	74.5%	88.3%	90.9%	90%
COC12C=C/C(=C(/C(=O)OCCSc3ccnn3C)C(=O)CCCCCCCCC3(OC)C=C/C(=C(/C(=O)OCCSc4ccnn4C)C(=O)CCCCCCCC1)O3)O2	-19.5% (active)	11.9%	56.8%	32.9%	-3.32% (active)	15.8%	-70% (active)	-56.3% (active)	-68.6% (active)	-9.65% (active)	12.3%	9.41% (active)	-4.94% (active)	14.8%	39.9%	4.65% (active)	26.6%	-53.5% (active)	11.1%	-0.956% (active)
CCCCCCCCCCCCCCCCCCOc1ccccc1CC(=O)NCC[N+](C)(C)C	87.4%	12.5%	22.9%	12.5%	-58.5% (active)	-33% (active)	63.7%	42%	33.4%	80.1%	68.8%	89.3%	23.5%	80.2%	-21.4% (active)	78.3%	18.7%	65.6%	-5.38% (active)	17.1%
COc1ccc2c(c1)oc1c(C)c3c(c(C)c12)C(=O)N(CCOS(C)(=O)=O)C3=O	102%	101%	103%	95.4%	108%	96.5%	101%	87.8%	90.3%	102%	101%	107%	94%	88.2%	124%	97.1%	95.4%	129%	100%	94.7%
CN1C(=O)/C(=C/c2ccc(C(=O)Nc3ncc(Cc4cccc(C(F)(F)F)c4)s3)cc2)SC1=S	36.3%	55.4%	64.1%	61.5%	67.8%	53.5%	7.19% (active)	11.3%	35%	46.4%	56.7%	37.1%	73.4%	51.1%	47.5%	32.4%	22%	35.6%	7.85% (active)	46.8%
COc1ccc(C/C(C)=C(\c2ccc(Cl)cc2)c2ccc(OCCN3CCCC3)cc2)cc1	40.2%	19.6%	88.5%	92.1%	61.1%	77.8%	89.7%	90.8%	82.9%	91.4%	96.8%	96.7%	82.7%	66.3%	87.6%	94.8%	83.4%	110%	57.2%	44.6%
COC(=O)c1c(C)nc(C)c2c1C(=O)C=C(NCc1ccccc1)C2=O	73.3%	92%	88.9%	93.2%	99%	75.6%	51.4%	65.8%	61.7%	108%	72.8%	71.5%	88.6%	74.2%	119%	76%	81.5%	124%	89.1%	75.9%
CC(=O)Nc1sc2c(c1-c1nc3ccccc3s1)CNC2	11.3%	15.7%	29.5%	26.8%	27.3%	21.7%	17.4%	20.1%	3.64% (active)	34.2%	23.2%	30.6%	27.9%	6.46% (active)	29%	9.91% (active)	23.8%	36.6%	22.6%	10.4%
CC12OC(CC(O)C1O)n1c3ccccc3c3c4c(c5c6ccccc6n2c5c31)C(=O)N(CCN1CCCC1)C4=O (stereo not given)	10.5%	5.08% (active)	10.2%	13.4%	11.8%	20.8%	28.9%	19.3%	-2.77% (active)	63%	31.9%	38.4%	14.9%	19.5%	21.2%	-38.1% (active)	15.4%	17.8%	20.3%	-3.23% (active)
COc1ccc(C/C(C)=C(\c2ccc(Cl)cc2)c2ccc(OCCCN(C)C)cc2)cc1	27.3%	13.6%	72.4%	86.7%	46.4%	68.7%	78.3%	94.5%	73.1%	80.8%	111%	94.1%	78.8%	62.4%	86.7%	90%	87.3%	114%	56.9%	40.9%
COC1C(O)CC(OC2CC(OC3CC(O[C@@H]4C(=O)c5c(cc6cc(OC7CC(OC8CC(O)C(O)C(C)O8)C(O)C(C)O7)c(C)c(O)c6c5O)CC4[C@H](OC)C(=O)C(C)=O)OC(C)C3O)OC(C)C2O)OC1C (stereo not given in full)	-2.22% (active)	-19.8% (active)	-80.9% (active)	11.2%	1.19% (active)	-1.97% (active)	-40.4% (active)	-30.3% (active)	-2.05% (active)	-20.6% (active)	-41.9% (active)	3.71% (active)	7.44% (active)	-27.7% (active)	-8.69% (active)	5.29% (active)	16.9%	-44.1% (active)	4.37% (active)	-6.83% (active)
COc1ccc(C(c2cc(OC)c(OC)c(OC)c2)N2CCCCC2)cc1 (stereo not given)	20.6%	7.93% (active)	26.6%	30.4%	26.1%	25.1%	29.5%	18.2%	36.3%	47.2%	22%	59.1%	54.3%	48.8%	57.6%	50.9%	29.2%	7.32% (active)	29.9%	31.5%
Cc1cc(NCCCNc2ccnc3cc(Cl)ccc23)nc(Nc2ccc(C(=O)N3CCCCC3)cc2)n1	0.549% (active)	-5.41% (active)	26.7%	25.6%	-8.28% (active)	50.5%	-98.5% (active)	-71.2% (active)	-77.1% (active)	-71.2% (active)	75.7%	48.4%	36.6%	57.6%	5.49% (active)	43.2%	76.2%	66.9%	14.4%	20.7%
CC1=C2[C@@H](CC1)[C@]1(C)O[C@@](C3CCNCC3)(C[C@H]1OC(=O)CO)[C@H]2OC(=O)/C=C/c1ccccc1	93.4%	43.2%	68.9%	90.6%	44.3%	66.6%	94.8%	93.3%	87.1%	94.1%	106%	91.8%	53.1%	60.1%	97.3%	47%	49.1%	9.48% (active)	78.9%	78.1%
CN1CCN(Cc2ccc(NC(=O)c3cncc(C#Cc4cnc(N)cc4C#N)c3)cc2C(F)(F)F)CC1	15.4%	5.78% (active)	33.2%	39.1%	20.1%	11.7%	9.34% (active)	-12.9% (active)	-84.6% (active)	0.973% (active)	-65.9% (active)	34.3%	13.5%	1.25% (active)	19.4%	10.3%	-9.35% (active)	-8.99% (active)	6.94% (active)	4.83% (active)
CCOC(=O)C/C(=N\Nc1cc(=O)[nH]c2ccc(OC)cc12)C(=O)OCC	99.7%	110%	94.6%	100%	106%	89%	99.7%	90.4%	96.6%	99.6%	117%	100%	99.5%	78.1%	114%	98.8%	91.9%	106%	-47.5% (active)	26.1%
CC(C)CCC[C@@H](C)[C@H]1CC[C@H]2[C@@H]3CC=C4c5sc(Nc6cc(C(F)(F)F)cc(C(F)(F)F)c6)nc5CC[C@]4(C)[C@H]3CC[C@]12C	101%	110%	95.5%	98.6%	96%	92.8%	100%	94.5%	96.8%	113%	124%	97%	92.3%	73.4%	119%	106%	85.6%	123%	107%	103%
O=C(Nc1ncc(Cc2ccccc2)s1)c1sc2ccccc2c1Cl	26.5%	12.3%	-1.11% (active)	52.6%	21.4%	27%	3.74% (active)	12.1%	46.9%	59.4%	20.8%	30.2%	39.5%	39%	38.8%	39.8%	29.5%	15.1%	18.8%	31.4%
